From PubChem BioAssay (Tox21)
Values joined by “and” are separate entries in the source; they are usually repeats but may differ in a detail not shown here. Identical values can stand only once. Inconclusive results are not listed. The source holds several records for some structures; these can differ, active in one and inactive in another. Active and inactive are the calls of the source. Unless noted, calls follow the shape of the dose curve; as a rule, active = well fitted curve in the direction sought with a large enough effect in the repeat runs; inconclusive = weak or mixed curves; inactive = no such curve, though single readings can be large; an effect the other way counts as inactive or inconclusive.

Assays:
[1] = qHTS assay to identify small molecule agonists of the vitamin D receptor (VDR) signaling pathway - cell viability counter screen (AID 743224); also: nearly all actives have a fitted effect of over 50% in size; also: potency is read from the fitted curve at half-maximal effect
Summary of the method: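 Here cell health was gauged by luminescent ATP detection (CellTiter-Glo, 30 min RT) in VDR-bla cells that had been incubated with test compounds for 16 h at 37C and 5% CO2.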

[2] = qHTS assay to identify small molecule antagonists of the vitamin D receptor (VDR) signaling pathway - cell viability counter screen (AID 743225); also: nearly all actives have a fitted effect of over 50% in size
Summary of the method: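 Cells (VDR-UAS-bla HEK 293T) are plated, rested 4 h at 37C, dosed with compound and 3 nM final 1-alpha,25-dihydroxy vitamin D3, and incubated 16 h. Viability is taken from CellTiter-Glo luminescence in the reporter wells.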

[3] = qHTS assay to identify small molecule agonists of the NFkB signaling pathway (AID 1159509; active = well fitted curve in the direction sought with a large enough effect in the signal ratio in the repeat runs, not every such curve was filed as active; the % refers to the signal ratio; also: series mostly up to about 61 µM)
Summary of the method: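 After overnight attachment, reporter cells received test compounds, DMSO or positive controls and were incubated 5 hr at 37 C. FRET substrate was then added for 1.5 hr at room temperature before dual-emission fluorescence reading.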

[4] = qHTS assay to identify small molecule agonists of the NFkB signaling pathway - cell viability counter screen (AID 1159515; calls by dose curve; also: series mostly up to about 61 µM; nearly all actives have a fitted effect of over 55% in size)
Summary of the method: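 5 hr compound treatment of NFkB-bla ME-180 cells (2,000/well, seeded overnight beforehand), followed by reporter substrate for 1.5 hr. CellTiter-Glo added afterward; luminescence after 30 min RT.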

[5] = qHTS assay to identify small molecule agonists of the endoplasmic reticulum stress response signaling pathway (AID 1159516; active = well fitted activation curve with a large enough effect in the signal ratio in the repeat runs, not every such curve was filed as active; the % refers to the signal ratio)
Summary of the method: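 Reporter HeLa cells (ESRE-beta-lactamase) underwent 5 hr compound incubation at 37 C and 5% CO2 in quantitative HTS format. Detection followed 2 hr of FRET substrate loading at room temperature.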

[6] = qHTS assay to identify small molecule agonists of the endoplasmic reticulum stress response signaling pathway - cell viability counter screen (AID 1159517; calls by dose curve;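 also: HeLa cells carrying an ER stress response element beta-lactamase reporter; series mostly up to about 61 µM; nearly all actives have a fitted effect of over 50% in size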)
Summary of the method: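 Luminescence readout: CellTiter-Glo, 30 min RT, same wells as the ESRE-bla reporter read. HeLa ESRE-bla, 1,500 cells/well, o/n 37 C; cpd 5 hr 37 C/5% CO2.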

[7] = qHTS assay to identify small molecule antagonists of the retinoid-related orphan receptor gamma (ROR-gamma) signaling pathway - cell viability counter screen (AID 1159520); also: nearly all actives have a fitted effect of over 50% in size
Summary of the method: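 Tet-on ROR gamma CHO cells (1,000/well) were plated 4 hr, given compounds in DMSO for 2 hr at 37 C, then induced with 1 uM final doxycycline for 16 hr. Viability was read as ATP by CellTiter-Glo luminescence after 30 min.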

[8] = biological target: Nuclear receptor ROR-gamma (Homo sapiens) (UniProt P51449); assay: qHTS assay to identify small molecule antagonists of the retinoid-related orphan receptor gamma (ROR-gamma) signaling pathway (AID 1159521; also: nearly all actives have a fitted effect of over 50% in size; also: potency is read from the fitted curve at half-maximal effect)
Summary of the method: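 RORγ antagonism is scored from reduced reporter luminescence in Tet-on CHO cells. Induction used 1 uM final doxycycline hyclate for 16 h at 37 C, following a 2 h compound exposure.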

[9] = qHTS assay to identify small molecule agonists of the AP-1 signaling pathway - cell viability counter screen (AID 1159525; calls by dose curve; also: nearly all actives have a fitted effect of over 55% in size)
Summary of the method: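 ME-180 AP-1-bla, 2500 cells/well, Opti-MEM + 0.5% dialyzed FBS; overnight 37 °C; cpd 15-pt titration, 5 h 37 °C; CellTiter-Glo 30 min RT; luminescence read; normalised to TOAB and DMSO controls.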

[10] = qHTS assay to identify small molecule agonists of the AP-1 signaling pathway (AID 1159526; calls by dose curve)
[11] = biological target: Retinoic acid receptor RXR-alpha (Homo sapiens) (UniProt P19793); assay: qHTS assay to identify small molecule agonists of the RXR signaling pathway (AID 1159527; calls by dose curve; also: nearly all actives have a fitted effect of over 35% in size)
Retinoic acid receptor RXR-alpha (Homo sapiens), sequence (P19793 whole entry, looked up): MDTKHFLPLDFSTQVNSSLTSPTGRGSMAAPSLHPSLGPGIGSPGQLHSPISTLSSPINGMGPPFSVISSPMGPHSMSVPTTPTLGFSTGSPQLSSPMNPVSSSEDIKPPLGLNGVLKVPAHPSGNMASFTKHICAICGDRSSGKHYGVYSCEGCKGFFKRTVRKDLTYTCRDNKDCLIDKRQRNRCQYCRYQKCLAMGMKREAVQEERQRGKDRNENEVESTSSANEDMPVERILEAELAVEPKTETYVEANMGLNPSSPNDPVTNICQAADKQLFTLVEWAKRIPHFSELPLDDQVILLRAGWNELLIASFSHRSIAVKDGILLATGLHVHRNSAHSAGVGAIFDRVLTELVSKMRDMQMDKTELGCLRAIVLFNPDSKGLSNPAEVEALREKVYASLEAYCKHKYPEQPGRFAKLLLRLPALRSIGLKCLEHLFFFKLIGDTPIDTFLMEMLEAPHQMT
Summary of the method: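 qHTS of the Tox21 10K library in GeneBLAzer RXR-alpha HEK 293T cells carrying a beta-lactamase reporter […]; 16 hr treatment, 9-cis retinoic acid as agonist control, FRET read-out.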

[12] = qHTS assay to identify small molecule agonists of the RXR signaling pathway - cell viability counter screen (AID 1159529)
Summary of the method: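 Cell viability is measured by CellTiter-Glo luminescence, 30 min at room temperature, in wells already read for beta-lactamase. Engineered HEK 293T cells (RXR-alpha-UAS-bla) are dosed 16 hr at 37 C. Tetraoctyl ammonium bromide serves as positive control.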

[13] = qHTS assay to identify small molecule antagonists of the retinoid acid receptor (RAR) signaling pathway - cell viability counter screen (AID 1159551); also: nearly all actives have a fitted effect of over 35% in size
Summary of the method: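 Seed C3RL4 cells; next day add compound, then retinol to 1 uM final; incubate 6 h at 37 C; add CellTiter-Glo; read luminescence after 30 min at RT.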

[14] = qHTS assay to identify small molecule antagonists of the retinoic acid receptor (RAR) signaling pathway (AID 1159552; also: nearly all actives have a fitted effect of over 50% in size)
Summary of the method: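 Quantitative HTS in C3RL4 RARE-luciferase reporter cells. Compounds were added with 1 uM (final) retinol; luminescence was read after 6 hr.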

[15] = qHTS assay to identify small molecule agonists of the retinoic acid receptor (RAR) signaling pathway (AID 1159553); also: potency is read from the fitted curve at half-maximal effect
Summary of the method: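 Activation of retinol signaling was monitored via a RARE luciferase reporter in C3RL4 cells. After 6 hr compound treatment at 37 C, detection reagent was added for 30 min at room temperature before luminescence reading.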

[16] = qHTS assay to identify small molecule antagonists of the estrogen related receptor (ERR) signaling pathway - cell viability counter screen (AID 1224818);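 also: series mostly up to about 46 µM; viability measured after 17.5 h of compound exposure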
Summary of the method: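 In the same ERR cell assay, compound-treated wells (17.5 h, 37 C) were multiplexed with a fluorogenic viability reagent, CellTiter-Fluor, read after 30 min to flag cytotoxic substances.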

[17] = qHTS assay to identify small molecule antagonists of the estrogen related receptor (ERR) signaling pathway (AID 1224819)
Summary of the method: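 qHTS in ERR cells, 2,000/well, 1536 format. Cpd (DMSO) added after 6 h settle, 18 h 37 C. One-Glo luminescence, 30 min RT.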

[18] = qHTS assay to identify small molecule agonists of the estrogen related receptor (ERR) signaling pathway (AID 1224820)
Summary of the method: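 Quantitative HTS of the LOPAC library used NTP ERR reporter cells treated 18 h at 37 C. Signal is luminescence after One-Glo addition and a 30 min room-temperature incubation.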

[19] = system: estrogen-related receptor alpha (ERRalpha) with PGC-1alpha coactivator, human; assay: qHTS assay to identify small molecule antagonists of the estrogen related receptor signaling pathway with the pleiotropic PPARgamma coactivator (PGC) (AID 1224821; calls by dose curve)
Summary of the method: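 Quantitative HTS for antagonism: PGC/ERR cells received compounds after 6 h attachment and were incubated 18 h at 37 C, with luminescence (One-Glo) as the endpoint.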

[20] = qHTS assay to identify small molecule antagonists of the estrogen related receptor signaling pathway with the pleiotropic PPARgamma coactivator (PGC) cell viability counter screen (AID 1224822; also: series mostly up to about 46 µM)
Summary of the method: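 Compounds in DMSO, with positive and negative controls, were applied to PGC/ERR cells (2,000/well) and left 17.5 h at 37 C before CellTiter-Fluor detection.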

Measured: Potency

Nc1ncc([N+](=O)[O-])s1
inactive: [1] | [2] | [3] | [4] | [5] | [6] | [7] | [8] | [9] | [10] | [11] | [12] | [13] | [14] | [15]

ClC(Cl)c1ccccc1
inactive: [1] | [2] | [3] | [4] | [5] | [6] | [7] | [8] | [9] | [10] | [11] | [12] | [13] | [14] | [15]

Cc1cccc(N)c1
inactive: [1] | [2] | [3] | [4] | [5] | [6] | [7] | [8] | [9] | [10] | [11] | [12] | [13] | [15]

CCOP(=S)(OCC)Oc1cc(C)nc(C(C)C)n1
inactive: [2] | [3] | [4] | [5] | [6] | [7] | [8] | [9] | [10] | [11] | [12] | [13]
inactive and 24.5 µM (active): [1]

CN(C)C(=O)Nc1cccc(C(F)(F)F)c1
inactive: [1] | [2] | [3] | [4] | [5] | [6] | [7] | [8] | [9] | [10] | [11] | [12] | [13] | [14] | [15]

COS(=O)(=O)OC
inactive: [1] | [2] | [3] | [4] | [5] | [6] | [7] | [8] | [9] | [10] | [11] | [12] | [13] | [14] | [15]

CSc1nnc(C(C)(C)C)c(=O)n1N
inactive: [1] | [2] | [3] | [4] | [5] | [6] | [7] | [8] | [9] | [10] | [11] | [12] | [13] | [14] | [15]

CC(C)c1cccc(C(C)C)c1O
inactive: [1] | [2] | [3] | [4] | [5] | [6] | [7] | [8] | [9] | [10] | [11] | [12] | [13] | [14] | [15] | [16] | [17] | [18] | [19] | [20]

Nc1cc(Cl)cc(Cl)c1
inactive: [1] | [2] | [3] | [4] | [5] | [6] | [7] | [8] | [9] | [10] | [11] | [12] | [13] | [14] | [15]

Cc1cc(Cl)ccc1OC(C)C(=O)O (centres undefined)
inactive: [1] | [2] | [3] | [4] | [5] | [6] | [7] | [8] | [9] | [10] | [11] | [12] | [13] | [14] | [15]

C/C=C/c1ccc2c(c1)OCO2
inactive: [1] | [2] | [3] | [4] | [5] | [6] | [7] | [8] | [9] | [10] | [11] | [12] | [13] | [14] | [15]

Nc1nc(N)nc(NC2CC2)n1
inactive and 43.6 µM (active): [1]
inactive: [2] | [3] | [4] | [5] | [6] | [7] | [8] | [9] | [10] | [12] | [13] | [14] | [15]

C=CC#N
inactive: [1] | [2] | [3] | [4] | [5] | [6] | [7] | [8] | [9] | [10] | [11] | [13] | [14] | [15]

O=[N+]([O-])c1ccc(Cl)c(Cl)c1
inactive: [1] | [2] | [3] | [4] | [5] | [6] | [7] | [8] | [9] | [10] | [12] | [13] | [14] | [15]

C=C(C)C(=O)OCC(CC)CCCC (centres undefined)
49.5 µM (active) and inactive: [8]
inactive: [1] | [2] | [3] | [4] | [5] | [6] | [7] | [9] | [10] | [12] | [13] | [14] | [15]

CNC(=O)O/N=C/C(C)(C)S(C)=O (centres undefined)
inactive: [1] | [2] | [3] | [4] | [5] | [6] | [7] | [8] | [9] | [10] | [12] | [13] | [14] | [15]

N#CN=C(N)N
inactive: [1] | [2] | [3] | [4] | [5] | [6] | [7] | [8] | [9] | [10] | [11] | [13] | [14] | [15]

O=C(O)c1cc(Oc2ccc(C(F)(F)F)cc2Cl)ccc1[N+](=O)[O-]
inactive: [1] | [2] | [3] | [4] | [5] | [6] | [7] | [8] | [9] | [10] | [11] | [13] | [14] | [15]

COP(=S)(OC)Oc1ccc(SC)c(C)c1
inactive: [1] | [2] | [3] | [4] | [5] | [6] | [7] | [8] | [9] | [10] | [11] | [13] | [14]
active: [15] 19.3 µM
